The record followed here is PubChem BioAssay (EPA / NIEHS).

Several values for one entry are separate records, joined by “and”; a condition that tells them apart may be missing. Identical values can stand only once. Records with an inconclusive call do not appear. Where a structure was tested more than once in an assay, its records may differ in their call. Activity calls are given as the source filed them. How the source made its calls: active means hit-call score of the fitted dose curve at least 0.9, where 1 is the maximum; inconclusive means response in the unintended direction; inactive means score below 0.9.

Read-out in the assay: Cytochrome P450 2B6 (Homo sapiens) (UniProt P20813)
Nature of the assay: CLD_CYP2B6_6hr: CellzDirect (CLD) Gene Expression Assay for xenobiotic metabolism (CYP2B6) at 6 hours (AID 2283677).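 Further: actives raise CYP2B6 transcript above DMSO baseline so AC50 marks an inducer.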 The procedure: CLD_6hr is a cell-based, multiplexed-readout assay that uses hepatocyte, a human liver primary cell, with measurements taken at 6 hours after chemical dosing in a 96-well plate.CLD_CYP2B6_6hr is one of 16 assay component(s) measured or calculated from the CLD_6hr assay. It is designed to make measurements of mRNA induction, a form of inducible reporter, as detected with chemiluminescence signals by Quantitative Nuclease Protection Assay (qNPA) technology.Data from the assay component CLD_CYP2B6_6hr was analyzed at the endpoint, CLD_CYP2B6_6hr, in the positive analysis fitting direction relative to DMSO as the negative control and baseline of activity. Using a type of inducible reporter, gain-of-signal activity can be used to understand changes in the reporter gene as they relate to the gene CYP2B6. Furthermore, this assay endpoint can be referred to as a primary readout. To generalize the intended target to other relatable targets, this assay endpoint is annotated to the cyp intended target family, where subfamily is xenobiotic metabolism.
Human hepatocyte cultures were treated daily for two consecutive days with fresh dosing solutions containing appropriate concentrations of the 320 ToxCast chemicals (chemical identities were blinded to CellzDirect and other ToxCast collaborators), vehicle control (0.2% DMSO), and positive control inducers as summarized in Table 1. Due to the large number of treatment groups and chemicals examined, the ToxCast chemicals were divided into two groups (spanning two independent cultures of hepatocytes from separate donor preparations (Hu778: ToxCast plates 1 and 2; Hu776: ToxCast plates 3 and 4). Each preparation of human hepatocyte cultures was treated with respective vehicle control, medium only control, set of six positive controls/reference chemicals for the five hepatic receptor pathways, and a subset of eight of the ToxCast chemicals (indoxacarb, pyrithiobac-sodium, norflurazon, cyhalofop-butyl, methomyl, thiram, acetochlor, and propiconazole). These replicate data, coupled with internal replicates designed within the blinded ToxCast chemical library, provided additional data to evaluate interindividual differences between hepatocyte preparations and their potential impact on chemical profiles.Cell morphology and integrity were evaluated using phase-contrast microscopy as an indicator of hepatocyte cell health (Tyson & Green, 1987). Cultures for each treatment group (i.e., media, vehicle [0.2% DMSO], positive control inducers [multiple concentrations], and the ToxCast chemicals [multiple concentrations]) were observed and cell morphology was assessed relative to vehicle control cultures at each harvest time point (0, 6, 24, or 48 h). […] Images were evaluated at the conclusion of the study to assess changes in cell integrity and account for the effects of chemical exposure on uncharacteristic changes in concentration-dependent gene expression profiles. The results from these determinations of apparent cytotoxicity were annotated (yes/no) alongside the corresponding qNPA data for reference.At the conclusion of each treatment period, hepatocyte cultures (96-well) were washed with 1 volume of HBSS, lysed by addition of 25 ul ArrayPlate lysis buffer (HTG, Tucson, AZ), and 70 ul/well of Denaturation Oil, denatured by incubation at 95C for 10 min, and frozen at approximately -70C until analysis by nuclease protection assay (qNPA) (Roberts et al., 2007). For qNPA analysis, cell lysates were thawed at 50C for approximately 30 min, qNPA probes were added, and samples were incubated at 95C for 10 min to begin the detection process by denaturing the target RNA, dissociating the duplexes and secondary structure hybridization. At the conclusion of the hybridization period, S1 nuclease reagent was added to each sample to digest all nonprotected nucleotides at 50C for 60-90 min. […]
As to `CC(Oc1ccc(Cl)cc1Cl)C(=O)O` (stereo not given), the call was inactive.
Still for that read-out and setting: next, `COC(=O)C=C(C)OP(=O)(OC)OC`: “inactive”.
As a reminder, the AC50 is the concentration at which the activity in the assay is half-maximal. Turning to `CC1=C(C(=O)Nc2ccccc2)SCCO1`, the AC50 was 15.2 µM (active).
Turning to `COc1nc(C)nc(NC(=O)NS(=O)(=O)c2ccccc2Cl)n1`, the compound was classed as inactive.
`CC(C)Oc1cc(-n2nc(C(C)(C)C)oc2=O)c(Cl)cc1Cl`: the AC50 is 1.9 µM (active).
On the same count and under the same terms, the figure for `C=CC1(C)OC(=O)N(c2cc(Cl)cc(Cl)c2)C1=O` (stereo not given) is 8.32 µM (active); for `CCNc1nc(Cl)nc(NCC)n1` it is 7.74 µM (active); for `C=CCC1=C(C)C(OC(=O)C2C(C=C(C)C)C2(C)C)CC1=O` (stereo not given) it is 2.82 µM (active).
In the case of `CC(C)C1(C)N=C(c2nc3ccccc3cc2C(=O)O)NC1=O` (stereo not given), the outcome was inactive.
With `COc1nc(NC(C)C)nc(NC(C)C)n1`, the AC50 was 4.18 µM (active).
In the case of `COc1nc(C)nc(NC(=O)NS(=O)(=O)c2ccccc2CCC(F)(F)F)n1`, the AC50 was 3.21 µM (active) and 1.89 µM (active).
For `N#Cc1nn(-c2c(Cl)cc(C(F)(F)F)cc2Cl)c(N)c1S(=O)C(F)(F)F` (stereo not given), the AC50 was 2.91 µM (active).
As for `CCc1nn(C)c(C(=O)NCc2ccc(C(C)(C)C)cc2)c1Cl`, the call was inactive.
Take `COc1ccc(C(c2ccc(OC)cc2)C(Cl)(Cl)Cl)cc1`: the half-maximal activity concentration (AC50) is 7.31 µM (active).
Turning to `CCOC(=O)C(Cl)Cc1cc(-n2nc(C)n(C(F)F)c2=O)c(F)cc1Cl` (stereo not given), the concentration at half-maximal activity (AC50) was 3.01 µM (active).
Still for that read-out and setting: the figure for `O=C(Nc1ccccc1)Nc1ccnc(Cl)c1` is 20 µM (active).
On to `C#CCOS(=O)OC1CCCCC1Oc1ccc(C(C)(C)C)cc1` (stereo not given), for which the AC50 is 1.9 µM (active).
The same measure, in the same setting: next, `CCOc1cc(Oc2ccc(C(F)(F)F)cc2Cl)ccc1[N+](=O)[O-]`: 2.75 µM (active); `Fc1ccc(Oc2ccnc3cc(Cl)cc(Cl)c23)cc1`: 20 µM (active).
`CCCCNC(=O)OCC#CI`: the AC50 was 0.838 µM (active) and the outcome was inactive.
`O=C(O)COc1nc(Cl)c(Cl)cc1Cl`: the outcome was inactive.
`Cc1ccc(-c2c(Cl)nc(C#N)n2S(=O)(=O)N(C)C)cc1`: the concentration at half-maximal activity (AC50) is 1.88 µM (active).
For the compound `CCCC1COC(Cn2cncn2)(c2ccc(Cl)cc2Cl)O1` (stereo not given), the AC50 was 0.759 µM (active).
Consider `COC(=O)C(C)Oc1ccc(Oc2ccc(Cl)cc2Cl)cc1` (stereo not given), for which the AC50 is 3.09 µM (active) and 7.54 µM (active); the outcome was inactive.
For `COc1cnc(OC)n2nc(NS(=O)(=O)c3c(OCC(F)F)cccc3C(F)(F)F)nc12`, the compound was classed as inactive.
For the compound `CCNc1nc(Cl)nc(NC(C)C)n1`, the AC50 is 2.99 µM (active).
On the same count and under the same terms, next, `COP(=S)(OC)Oc1nc(Cl)c(Cl)cc1Cl`: 6.24 µM (active).
Regarding `O=C(O)c1nc(Cl)ccc1Cl`, the compound was classed as inactive.
As to `CNC(=O)ON=CC(C)(C)SC`, the compound was classed as inactive.
On the same count and under the same terms, the entry for `Oc1ccccc1-c1ccccc1` is “inactive”.
As to `N#CC(CCc1ccc(Cl)cc1)(Cn1cncn1)c1ccccc1` (stereo not given), the AC50 is 0.446 µM (active).
In the case of `Cc1c(F)c(F)c(COC(=O)C2C(/C=C(\Cl)C(F)(F)F)C2(C)C)c(F)c1F` (stereo not given), the AC50 was 20 µM (active).
As for `CNC(=S)S`, the outcome was inactive.
As for `C=CCC1=C(C)[C@@H](OC(=O)[C@@H]2[C@@H](C=C(C)C)C2(C)C)CC1=O`, the AC50 was 5.86 µM (active).
Regarding `CO/C=C(/C(=O)OC)c1ccccc1Oc1cc(Oc2ccccc2C#N)ncn1`, the AC50 is 1 µM (active).
Take `CCCCOC(=O)c1ccccc1C(=O)OCCCC`: the result was inactive.
For `N#Cc1cc(Br)c(O)c(Br)c1`, the result was inactive.
Take `CON(C)C(=O)Nc1ccc(Cl)c(Cl)c1`: the AC50 is 1.83 µM (active).
